{"source": "PubChem BioAssay AID602440", "about": "(Sanford-Burnham Center for Chemical Genomics, 2012)", "note": "The campaign covered roughly 360,000 compounds. About 2,300 (0.64%) were called active. This is one part of a sample in which actives are shown more often than they occur. A number with no mark means an inactive call. Rule as the data show it: active = inhibition mostly above about 40% (no sharp cut-off); inactive = mostly below about 27%."}
{"biological_target": "Sentrin-specific protease 8 (Homo sapiens) (UniProt Q96LD8)", "sequence (Q96LD8 whole entry, looked up)": "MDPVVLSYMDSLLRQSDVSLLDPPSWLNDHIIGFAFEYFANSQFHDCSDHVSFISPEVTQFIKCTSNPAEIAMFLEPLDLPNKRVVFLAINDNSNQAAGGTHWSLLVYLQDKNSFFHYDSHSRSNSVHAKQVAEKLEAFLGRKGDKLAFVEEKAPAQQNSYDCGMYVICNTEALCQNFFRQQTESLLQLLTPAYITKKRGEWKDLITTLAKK", "assay": "human SENP8 protease inhibitors, primary screen, biochemical, fluorescence, Nedd8 protein substrate, uHTS (AID 602440)", "settings": "recombinant SENP8, Nedd8 substrate fluorescence; at 20 µM; active compounds read high"}
{"compound": "COc1cccc(Nc2nnc(SCC(=O)N3CC(=O)Nc4ccccc43)s2)c1", "inhibition": "-6.6%"}
{"compound": "CC(C)(C)c1cc(P(=O)(c2ccccc2)c2ccccc2)ccc1O", "inhibition": "20.7%"}
{"compound": "COc1ccc(S(=O)(=O)/N=C2\\C=C(NS(=O)(=O)c3ccccc3)C(=O)c3ccccc32)cc1", "inhibition": "70% (active)"}
{"compound": "Nc1cccc(S(=O)(=O)Nc2ccc(SC(F)F)cc2)c1", "inhibition": "5.2%"}
{"compound": "O=C(CN1CCN(c2ccc(O)cc2)CC1)Nc1ccc(-c2ccccc2)cc1", "inhibition": "23.2%"}
{"compound": "C/C(=N\\NC(=O)CCn1nc(C)cc1C)C(C)(C)C", "inhibition": "13.5%"}
{"compound": "Cc1c(C(=O)N(Cc2ccccc2)Cc2cccnc2)cnn1-c1ccc(F)cc1", "inhibition": "7.4%"}
{"compound": "O=C(NCc1ccco1)/C(=C\\c1cccc([N+](=O)[O-])c1)NC(=O)c1ccco1", "inhibition": "9.4%"}
{"compound": "CCN1N=C(c2ccccc2)CCC1=O", "inhibition": "8.8%"}
{"compound": "COC(=O)C1=C(C)NC(=S)NC1c1ccc(OCC(=O)N2CC(C)OC(C)C2)c(OC)c1", "note": "(centres undefined)", "inhibition": "3.3%"}
{"compound": "CCc1cc2c(SCC(=O)Nc3ncc(Cl)c(C)c3Cl)ncnc2s1", "inhibition": "-2.9%"}
{"compound": "COc1cc2[nH]c(=S)n(Cc3ccc(C)o3)c(=O)c2cc1OC", "inhibition": "20%"}
{"compound": "C[C@H](NC(=O)CC[C@H]1O[C@@H](n2ccc(=O)[nH]c2=O)[C@H](O)[C@@H]1O)c1cccc2ccccc12", "inhibition": "20.1%"}
{"compound": "CCC(C)NC(=O)c1ccc(NC(=O)CC2SC(N3CCCCC3)=NC2=O)cc1", "note": "(centres undefined)", "inhibition": "0.4%"}
{"compound": "CCC1CCCCN1C(=O)Nc1cccc(NC(=O)N2CCCCC2CC)c1", "note": "(centres undefined)", "inhibition": "13%"}
{"compound": "COc1ccc(N2CCC(CNC(=S)Nc3c(C)cccc3C)C2)cc1", "note": "(centres undefined)", "inhibition": "9.9%"}
{"compound": "O=C(NNc1nc(N2CCCC2)nc(N2CCCC2)n1)c1ccccc1", "inhibition": "5.2%"}
{"compound": "COc1cc2c(cc1OC)C(=O)NCC(C)(C)O2", "inhibition": "15.5%"}
{"compound": "CC(=O)c1cnc(SCCN2C(=O)c3ccccc3C2=O)nc1C", "inhibition": "9.5%"}
{"compound": "Cc1[nH]n(C)c(=O)c1N=Nc1ccc(S(C)(=O)=O)cc1", "inhibition": "28.1%"}
{"compound": "CC(C(=O)NC1CCCC1)N1CCN(S(=O)(=O)c2ccccc2Cl)CC1", "note": "(centres undefined)", "inhibition": "7.4%"}
{"compound": "CCCCn1c(N)c(N(CC(C)C)C(=O)c2ccc(-n3c(C)ccc3C)cc2)c(=O)[nH]c1=O", "inhibition": "1.8%"}
{"compound": "CC1(C)CC(=O)C(N=Nc2c(F)cccc2F)=C(O)C1", "inhibition": "24.6%"}
{"compound": "O=C1CCCC(O)=C1N=Nc1ccc(S(=O)(=O)N2CCOCC2)cc1", "inhibition": "43.2% (active)"}
{"compound": "COC(=O)Cn1c2ccc(C)cc2c2nc(C)sc21", "inhibition": "65.4% (active)"}
{"compound": "COc1cccc(CCNC(=O)COc2cccc3c2OC(C)(C)C3)c1", "inhibition": "20.6%"}
{"compound": "O=C(N=C1SC2CS(=O)(=O)CC2N1Cc1ccccc1)c1ccccc1", "note": "(centres undefined)", "inhibition": "13.8%"}
{"compound": "NC(=O)COC(=O)c1cc(S(=O)(=O)N2CCN(c3ccccc3)CC2)ccc1Cl", "inhibition": "14.7%"}
{"compound": "C[C@H](NC(=O)c1ccccc1Cl)C(=O)OCC(=O)N1CCN(c2ccccc2)CC1", "inhibition": "12.8%"}
{"compound": "Cc1ccc(S(=O)(=O)N2CCN(CC(=O)N/N=C/c3ccc(Br)s3)CC2)cc1", "inhibition": "6%"}
{"compound": "O=C(N/N=C/c1ccc(Br)o1)c1cncc(Br)c1", "inhibition": "-18.2%"}
{"compound": "Cn1c2ccc(F)cc2c2nnc(NN)nc21", "inhibition": "49.2% (active)"}
{"compound": "Cc1ccc(S(=O)(=O)NC(C)C(=O)Nc2ccccc2C(=O)N2CCCC2)cc1", "note": "(centres undefined)", "inhibition": "20.9%"}
{"compound": "Cc1ccc2[nH]cc(CCCN3C(=O)c4ccccc4C3=O)c2c1", "inhibition": "8.9%"}
{"compound": "CC(=O)N1C(=O)/C(=C2\\SC(=S)N(NC(=O)c3ccc(O)cc3)C2=O)c2ccccc21", "inhibition": "53.5% (active)"}
{"compound": "Cc1ccc(C(=O)Nc2c(-c3ccccc3)[nH][nH]c2=O)cc1", "inhibition": "12.1%"}
{"compound": "CCn1c(O)c(N=NC2=NC(=O)CS2)c2cc(C)ccc21", "inhibition": "46.9% (active)"}
{"compound": "O=C1c2ccccc2-c2ccccc2NC1O", "note": "(centres undefined)", "inhibition": "14.1%"}
{"compound": "O=c1[nH]n2c(=O)c3c([nH]c2c1N=Nc1ccccc1)CCC3", "inhibition": "46.3% (active)"}
{"compound": "CC(NC(=O)C1CCC(CNc2c(N3CCOCC3)c(=O)c2=O)CC1)c1ccccc1", "note": "(centres undefined)", "inhibition": "9.1%"}
{"compound": "CCCOc1cccc(C(=O)Nc2ccccc2C(=O)N2CCN(C)CC2)c1", "inhibition": "4.7%"}
{"compound": "CC/C(=N/Nc1ccccc1)c1cnnc(SC)n1", "inhibition": "61.2% (active)"}
{"compound": "Oc1cccc(C2c3[nH]c4ccccc4c3CCN2Cc2cnn(-c3ccccc3)c2)c1", "note": "(centres undefined)", "inhibition": "-56.9%"}
{"compound": "O=C(CSc1nnc2ccccn12)c1ccccc1", "inhibition": "-1.2%"}
{"compound": "COc1ccc2c(c1)C(C)=CC(C)(C)N2C(=O)Nc1ccccc1", "inhibition": "-486%"}
{"compound": "COC(=O)[C@]12CCCCC=C1N(CCC1=CCCCC1)C(=O)[C@H](CC(=O)NCC1CCCCC1)C2", "inhibition": "10.5%"}
{"compound": "O=C(COC(=O)c1ccc2ncsc2c1)Nc1ccc(Cl)cc1", "inhibition": "-18.6%"}
{"compound": "OCC1(Cc2ccccc2)CCN(Cc2cc3ccccc3o2)CC1", "inhibition": "3.7%"}
{"compound": "Cc1noc(C)c1NC(=O)Nc1ccc2c(c1)C(=O)N([C@H](C)CO)C[C@H](C)[C@@H](CN(C)S(=O)(=O)c1cn(C)cn1)O2", "inhibition": "-6%"}
{"compound": "Cc1ccc(NC(=S)N(CCN(C)C)Cc2cccs2)cc1C", "inhibition": "19.3%"}
{"compound": "COc1ccc(OC)c(NC(=O)c2cccc(S(=O)(=O)N3CCN(C(C)=O)CC3)c2)c1", "inhibition": "13.3%"}
{"compound": "CCOC(=O)c1ccc(N2C(=O)CC(N3CCN(C(=O)c4ccccc4)CC3)C2=O)cc1", "note": "(centres undefined)", "inhibition": "2.8%"}
{"compound": "COc1ccccc1S(=O)(=O)c1c(C)cc(C)[nH]c1=O", "inhibition": "-5.8%"}
{"compound": "C[C@@H](O)c1nc2ccccc2n1N", "inhibition": "19%"}
{"compound": "CNC(=O)C[C@H]1C(=O)N(Cc2ccccc2)C[C@@H]1CSC", "inhibition": "-6.3%"}
{"compound": "CCCCC1=CC2=CC(=O)C(C)(OC(=O)CC)C(=O)C2=CN1CCCOC(C)C", "note": "(centres undefined)", "inhibition": "-190%"}
{"compound": "CC1CN(C(=O)c2ccccc2NS(=O)(=O)c2cccc([N+](=O)[O-])c2)CC(C)O1", "note": "(centres undefined)", "inhibition": "4.5%"}
{"compound": "O=C(Nc1cc2c3c(c1)C1CCCC1CN3CC1CCCC21)c1ccc([N+](=O)[O-])cc1", "note": "(centres undefined)", "inhibition": "40.6% (active)"}
{"compound": "CCOCCCn1c(SCC(=O)Nc2cc(OC)ccc2OC)nc2ccccc2c1=O", "inhibition": "-19.4%"}
{"compound": "Cc1ccc(C(=O)N2CC(=O)Nc3ccc(F)cc3C2c2ccc(F)cc2)cc1", "note": "(centres undefined)", "inhibition": "4.1%"}
{"compound": "CC(=O)c1c(N2CCOCC2)nc(=S)n(-c2cc(C)ccc2C)c1C", "inhibition": "9.8%"}
{"compound": "N#Cc1c(N)nc2c3c(sc(=N)c2c1N)NC(=O)CC3c1ccccc1Cl", "note": "(centres undefined)", "inhibition": "-174%"}
{"compound": "COc1ccc(C(=O)C(C)OC(=O)c2cccc(S(=O)(=O)Nc3c(C)n(C)n(-c4ccccc4)c3=O)c2)cc1", "note": "(centres undefined)", "inhibition": "5.8%"}
{"compound": "COc1ccc(/C=C2/C(=O)N(c3ccccc3)N=C2C)c(OC)c1", "inhibition": "53.8% (active)"}
{"compound": "CC(C)N(C(=O)Cn1cc(S(=O)(=O)CC(=O)N2CCOCC2)c2ccccc21)C(C)C", "inhibition": "5.7%"}
{"compound": "COc1ccc(C(=O)OCC(=O)Nc2cc(C)on2)cc1F", "inhibition": "10.9%"}
{"compound": "Cc1cc(NC(=O)CCC(=O)N(Cc2ccccc2)C(C(=O)NC2CCCC2)c2ccc(C)o2)no1", "note": "(centres undefined)", "inhibition": "1.5%"}
{"compound": "Oc1ccc(C2Nc3cccc4cccc(c34)N2)cc1", "inhibition": "63.3% (active)"}
{"compound": "COC(=O)c1ccc2c(=O)n(CCN3CCOCC3)c(SCC(=O)Nc3cccc(OC)c3)nc2c1", "inhibition": "14.9%"}
{"compound": "CN=C1SC(CC(=O)Nc2ccc(C(=O)O)cc2)C(=O)N1C", "note": "(centres undefined)", "inhibition": "16.1%"}
{"compound": "Cc1ccc(N(Cc2ccccc2O)C(=O)c2ccccc2F)cc1", "inhibition": "43.7% (active)"}
{"compound": "CC1CCN(c2ccc([N+](=O)[O-])c(SCCO)c2)CC1", "inhibition": "40.3% (active)"}
{"compound": "CCOc1ccc(C(CC(=O)O)NC(=O)C23CC4CC(CC(C4)C2)C3)cc1OC", "note": "(centres undefined)", "inhibition": "9%"}
{"compound": "COc1ccccc1C(CNC(=O)c1cccc(NS(=O)(=O)c2ccc(Br)cc2)c1)N(C)C", "note": "(centres undefined)", "inhibition": "0.9%"}
{"compound": "Cc1ccc(S(=O)(=O)N2CCN(S(=O)(=O)N3CCOCC3)CC2)cc1", "inhibition": "6.5%"}
{"compound": "Cc1oc2c(C)c3oc(=O)c(CC(=O)N[C@@H](CC(C)C)C(=O)N[C@@H](Cc4ccccc4)C(=O)O)c(C)c3cc2c1C", "inhibition": "-222%"}
{"compound": "O=C(CCC1CCCC1)N=C1SC2CS(=O)(=O)CC2N1Cc1ccccc1", "note": "(centres undefined)", "inhibition": "8.9%"}
{"compound": "CN1CCc2ccccc2C1Cc1ccccc1NC(=O)c1sc2ccccc2c1Cl", "note": "(centres undefined)", "inhibition": "53.8% (active)"}
{"compound": "CC(=O)Nc1ccc(S(=O)(=O)N2CCC(NC(=O)c3ccccc3)CC2)cc1", "inhibition": "9%"}
{"compound": "O=c1ccn([C@@H]2O[C@H](CNS(=O)(=O)c3cc4ccccc4s3)[C@@H](O)[C@H]2O)c(=O)[nH]1", "inhibition": "7.7%"}
{"compound": "CC(=O)Nc1ccc(NC(=O)COc2ccc(S(=O)(=O)NC(C)c3ccccc3)cc2)cc1", "note": "(centres undefined)", "inhibition": "8.8%"}
{"compound": "CCOC(=O)c1c(CC(C)C)csc1/N=C/C1=C(O)CCCC1=O", "inhibition": "-55.6%"}
{"compound": "Cc1nc2nc(SCC(=O)c3ccccc3)[nH]c2cc1Br", "inhibition": "13.3%"}
{"compound": "COc1ccc(NC(=O)/C(N=Nc2cccc(S(=O)(=O)Nc3ccc(SC(F)F)cc3)c2)=C(\\C)O)cc1", "inhibition": "38.3% (active)"}
{"compound": "O=C(CCC(=O)OCc1cccc(C(=O)Oc2ccccc2)c1)Nc1cccc2ccccc12", "inhibition": "-5.4%"}
{"compound": "O=C1Nc2c(Br)cc(Br)cc2C1(O)N1CCOCC1", "note": "(centres undefined)", "inhibition": "60.2% (active)"}
{"compound": "CC(C)[C@H](NC(=O)N1CC(=O)Nc2ccccc21)C(=O)N[C@@H](Cc1c[nH]c2ccccc12)C(=O)O", "inhibition": "57.9% (active)"}
{"compound": "Cc1oc2c(c1C(=O)N1CCOCC1)C(=O)c1ccccc1C2=O", "inhibition": "61.3% (active)"}
{"compound": "CC1Cc2[nH][nH]c(=O)c2C(C2CC2)O1", "note": "(centres undefined)", "inhibition": "19.9%"}
{"compound": "CN1C2CCC1CC(NC(=O)c1ccc([N+](=O)[O-])cc1)C2", "note": "(centres undefined)", "inhibition": "17.8%"}
{"compound": "CN1C(=O)/C(=C/C=C2\\SCCN2C)OC1=S", "inhibition": "43.8% (active)"}
{"compound": "Cc1nn(Cc2ccc(Cl)cc2)c(Cl)c1/C=N/NC(=O)CNc1ccccc1F", "inhibition": "7.1%"}
{"compound": "CCOC(=O)C1CCCCN1Cc1ccc(OC)c(OC)c1OC", "note": "(centres undefined)", "inhibition": "-4.4%"}
{"compound": "CN(C)c1ccc(/C=C/C(=O)c2ccc(O)cc2)cc1[N+](=O)[O-]", "inhibition": "47.5% (active)"}
